Compound activity as filed in PubChem BioAssay.
RE007 growth inh: less growth of the S. pombe RE007 Vpr strain | S. pombe RE007 Vpr strain, BacTiter-Glo ATP luminescence, 24 h | Potency, µM (titrated, usually from 92.2 µM), hits mostly inhibitors | 0.21% of 360,000 active; active = well fitted falling curve with a large enough effect; inconclusive = small, poorly fitted or top-dose-only effect; inactive = no such curve, though single readings can be large or run the other way; note: nearly all actives have a fitted effect of over 50% in size
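Fission yeast strain RE007, carrying one chromosomally integrated HIV-1 vpr copy, was seeded at OD 0.01 in PMG+AL medium with 23 nL pinned compound. After 24 h at 30 °C and 99% humidity, viability was read by BacTiter-Glo luminescence.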
NS1 inh: influenza NS1 inhibition | Potency, µM (doses to about 46.1 µM) | 0.4% of 270,000 active | AID 2326; calls by dose curve; note: actives are rising curves; nearly all actives have a fitted effect of over 50% in size
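S. cerevisiae expressing influenza A NS1, grown in glucose, washed, then diluted 1:100 into pH 6.0 -URA galactose medium with 23 nl compound. Growth recovery read as OD600; NS1-free strain serves as control.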
Sm TGR inh: S. mansoni TGR enzyme inhibition | purified TGR, DTNB reduction, TNB absorbance 405 nm | AID 485364 | Potency, µM (titrated, usually from 114 µM), usual class: inhibitors | 3% of 360,000 active | Q962Y6; note: nearly all actives have a fitted effect of over 60% in size
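Kinetic colorimetric format: TGR-catalysed, NADPH-driven DTNB reduction monitored via TNB absorbance. Enzyme dispensed at 20 nM; compound exposure 15 min at room temperature before reaction start.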
LmPK inh: LmPK (Leishmania mexicana) enzyme inhibition; Q27686; purified LmPK, Kinase-Glo ATP luminescence, 1 h; Potency, µM (top dose mostly 57.5 µM), hits mostly inhibitors; 0.37% of 290,000 active; AID 1721
Target sequence (Q27686 whole entry, looked up): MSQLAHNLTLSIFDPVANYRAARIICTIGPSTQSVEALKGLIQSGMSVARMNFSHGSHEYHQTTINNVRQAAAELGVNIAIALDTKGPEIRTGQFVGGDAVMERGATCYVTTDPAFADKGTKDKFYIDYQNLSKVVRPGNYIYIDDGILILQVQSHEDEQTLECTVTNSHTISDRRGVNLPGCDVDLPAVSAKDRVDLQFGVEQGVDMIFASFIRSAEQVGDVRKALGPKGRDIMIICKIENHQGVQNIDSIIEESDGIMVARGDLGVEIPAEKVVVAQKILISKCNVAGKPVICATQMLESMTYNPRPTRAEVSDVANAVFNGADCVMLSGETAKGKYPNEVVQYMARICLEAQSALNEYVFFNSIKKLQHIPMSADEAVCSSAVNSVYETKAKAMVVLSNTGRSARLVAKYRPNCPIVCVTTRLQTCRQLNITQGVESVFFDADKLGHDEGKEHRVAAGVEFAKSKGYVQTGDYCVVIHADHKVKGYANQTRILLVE
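Pyruvate kinase activity monitored as ATP production (luciferase luminescence). Conditions: 0.1 nM enzyme, 0.5 mM PEP, 0.1 mM ADP, 1 h, RT; normalized against uninhibited and no-enzyme wells.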
SARS PLP yeast: inhibitors of SARS-CoV papain-like protease in yeast | S. cerevisiae expressing SARS-CoV PLpro, growth rescue | Potency, µM (series often up to 32.9 µM), most hits filed as activators | 0.19% of 330,000 active; calls by dose curve; note: nearly all actives have a fitted effect of over 55% in size
Tb PYK inh: inhibitors of Trypanosoma brucei pyruvate kinase; 0.12% of 410,000 active; AID 624173; Potency, µM (highest dose often 76.8 µM), usual class: inhibitors; Q57TT1; TbPYK enzyme, Kinase-Glo Plus ATP luminescence, 45 min; note: nearly all actives have a fitted effect of over 50% in size
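Enzyme and substrate buffer are dispensed first and compound is pin-transferred. ADP at 130 uM final then starts the reaction, which runs 45 min at room temperature. Detection reagent is added for 10 min before luminescence is imaged.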
Flu NS1 inh: influenza NS1 function inhibition validation; shares compounds with NS1 inh; influenza NS1 function cell assay, 15-point titration; activity change, negative = inhibition, % at 32.9 µM; 1,400 tested, under 10 active; AID 492980; calls by dose curve
Of the large screens only hits and unclear results are named; the others gave an inactive call (follow-up assays come after a bar, where shown). Compounds with a hit are over-represented: about 3.3% of the library has one in this group of screens. Unless noted, calls come from the whole dose curve; as a rule, active = well fitted curve in the direction sought with a large enough effect; inconclusive = small, poorly fitted or top-dose-only effect, or another doubt; inactive = no such curve, though single readings can be large; an effect the other way counts as inactive or inconclusive.

CCOC(=O)C1CCCN(C(=O)C2CCN(S(=O)(=O)c3c(C)noc3/C=C/c3ccc(C)cc3)CC2)C1 (configuration not stated)	none (no result: RE007 growth inh, NS1 inh, LmPK inh, SARS PLP yeast)
Oc1cc(Nc2ccc(N3CCCCC3)cc2)cc2cccnc12	none (no result: RE007 growth inh, NS1 inh, LmPK inh, Tb PYK inh)
Cc1ccc(-c2cc(C(=O)Nc3sc4c(c3C(=O)NCc3ccco3)CCC4)[nH]n2)c(O)c1	NS1 inh inconclusive | Flu NS1 inh inactive
O=C(NC1CCCc2ccccc21)c1cccc(S(=O)(=O)N2CCN(c3ccccc3)CC2)c1 (configuration not stated)	NS1 inh 11µM, SARS PLP yeast inconclusive | Flu NS1 inh inactive
CCOc1ccc2[nH]c(=O)c(CN(Cc3ccc(F)cc3)C(=O)c3ccco3)cc2c1	NS1 inh 11µM | Flu NS1 inh inactive
COCCCn1c(C23CC4CC(CC(C4)C2)C3)n[nH]c1=S	Tb PYK inh inconclusive
Cc1ccc(NC(=O)CCn2c(=O)c3cccn3c3ccccc32)c(Cl)c1	none (no result: RE007 growth inh, NS1 inh, LmPK inh, SARS PLP yeast)
COc1ccc(CCNC(=O)CSc2nc(N)c(C#N)c(-c3cccs3)c2C#N)cc1OC	NS1 inh 4.5µM | Flu NS1 inh inactive
COc1ccc(CN(C)CC2CCCN(CCc3ccccc3C)C2)cc1O (configuration not stated)	none
COc1ccc2nc(C(F)(F)C(F)(F)F)c(C#N)c(N)c2c1	NS1 inh 7.9µM | Flu NS1 inh inactive
O=C(NCc1ccccc1)C1CCN(C(=O)c2cnn(-c3ccccc3)c2-n2cccc2)CC1	none (no result: RE007 growth inh, NS1 inh, LmPK inh, SARS PLP yeast)
COc1ccc(OC)c(NC(=O)Cn2c(=O)c3cccn3c3ccccc32)c1	none (no result: RE007 growth inh, NS1 inh, LmPK inh, SARS PLP yeast)
O=C(NCc1ccco1)c1ccc2nccnc2c1	none
Cc1ccc(-c2cc(C(=O)Nc3ccc(S(=O)(=O)Nc4nc(C)cc(C)n4)cc3)c3ccccc3n2)cc1	NS1 inh 14µM | Flu NS1 inh inactive
CCOCCCn1c(SCC(=O)Nc2ccccc2Cl)nc2c(oc3ccccc32)c1=O	none (no result: RE007 growth inh, NS1 inh, LmPK inh, SARS PLP yeast)
NC(=O)Nn1c(CCC(=O)O)ccc1-c1ccc(F)cc1	NS1 inh inconclusive, Sm TGR inh 50µM, SARS PLP yeast inconclusive | Flu NS1 inh inactive
C/C(=N\NS(=O)(=O)c1ccc([N+](=O)[O-])cc1)c1c[nH]c2ccccc12	none
Cc1cc2cc(CN3C(=O)c4ccccc4C3=O)ccc2n1C	NS1 inh inconclusive | Flu NS1 inh inactive
CCOc1cc(/C=C2\C(=O)NC(=O)N(CCc3ccc(F)cc3)C2=O)ccc1O	NS1 inh 0.35µM, Sm TGR inh inconclusive | Flu NS1 inh inactive
CCOc1ccc(C(=O)Cn2cnnc2C#N)cc1	NS1 inh inconclusive, Sm TGR inh inconclusive | Flu NS1 inh inactive
C#CCn1c(=NC(=O)c2cc(Cl)sc2Cl)sc2cc(S(N)(=O)=O)ccc21	NS1 inh 10µM | Flu NS1 inh inactive
O=C(/C=C/c1ccco1)N1CCN(S(=O)(=O)c2cccc([N+](=O)[O-])c2)CC1	none (no result: NS1 inh, Sm TGR inh, LmPK inh)
CC(=O)NS(=O)(=O)c1ccc(NC(=O)c2cc(-c3ccc(C)cc3)nc3ccccc23)cc1	NS1 inh 8.9µM | Flu NS1 inh inactive
O=C(N/N=C/C=C\c1ccccc1[N+](=O)[O-])c1cc(-c2ccccc2)nc2ccccc12	NS1 inh 7.1µM | Flu NS1 inh inactive
CC(C)c1ccc(C2c3c(-c4ccccc4O)n[nH]c3C(=O)N2CCc2ccccc2)cc1 (configuration not stated)	none (no result: RE007 growth inh, NS1 inh, LmPK inh, SARS PLP yeast)
O=C(c1ccccc1)[C@H]1[C@H](c2ccccc2)[C@@]2(N=C(c3ccccc3)OC2=O)C2c3ccccc3C=NN21 (some centres not stated)	NS1 inh 2.5µM (no result: RE007 growth inh, Tb PYK inh) | Flu NS1 inh inactive
Cc1cc(OCC(=O)N[C@@H](CSCc2ccccc2)C(=O)O)c2c(C)c(C)c(=O)oc2c1	NS1 inh 13µM | Flu NS1 inh inconclusive
CCc1ccc(S(=O)(=O)c2nnn3c2nc(NCc2cccs2)c2sccc23)cc1	none (no result: RE007 growth inh, NS1 inh, LmPK inh, SARS PLP yeast)
COc1cc(NS(=O)(=O)c2ccc(NC(=O)c3ccc(C(C)=O)cc3)cc2)nc(OC)n1	none (no result: RE007 growth inh, NS1 inh, LmPK inh, SARS PLP yeast)
CSc1nc2sc3c(c2c(=O)n1-c1ccc(F)c(Cl)c1)CCN(C(C)=O)C3	none (no result: RE007 growth inh, NS1 inh, LmPK inh, SARS PLP yeast)
CCC(=O)N1c2ccc(S(=O)(=O)NCc3ccc(F)cc3)cc2CC1C (configuration not stated)	none (no result: RE007 growth inh, NS1 inh, LmPK inh, SARS PLP yeast)
CCOc1cc(/C=C2\C(=O)N(Cc3ccc(C)cc3)C(C)=C2C(=O)OC)ccc1O	NS1 inh 14µM, Sm TGR inh 22µM | Flu NS1 inh inactive
C#CCn1c(=NC(=O)CN2C(=O)CCC2=O)sc2cc(S(N)(=O)=O)ccc21	none
NC(=O)c1ccccc1N/C=C/C(=O)c1ccco1	Sm TGR inh inconclusive, LmPK inh inconclusive
O=C(Nc1ccc2c(c1)CCC2)c1cccc(S(=O)(=O)N2CCN(c3ccccc3)CC2)c1	NS1 inh 13µM | Flu NS1 inh inactive
C=CCNC(=O)N1CCc2nc(COc3ccccc3)c3c(c2C1)CO[C@@H](C)C3	none (no result: RE007 growth inh, NS1 inh, Sm TGR inh, SARS PLP yeast, Tb PYK inh)
O=C(CN1CC(=O)Oc2ccccc21)NCc1ccco1	NS1 inh inconclusive, Sm TGR inh inconclusive
Cc1ccc(OCC(=O)NCC2(N3CCOCC3)CCCCC2)cc1C	none (no result: RE007 growth inh, NS1 inh, LmPK inh, SARS PLP yeast)
COc1ccc(S(=O)(=O)NCCc2ccco2)cc1OC	NS1 inh 3.2µM | Flu NS1 inh inactive
Nc1ccccc1OCCOCCOc1ccccc1N	NS1 inh 5µM | Flu NS1 inh inactive
